Screening results from PubChem.
Rows were chosen to be rich in hits. Some 2.6% of all compounds tested hit in one or more screens of this group.
TROY NFkB inh: inhibitors of TROY-dependent NF-kB signaling. inhibition, % at 10 µM. Q293 LMP1-TROYcd NF-kB luciferase reporter, 4 h. 360,000 tested, 0.98% active;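 active = compounds whose plate-normalised and pattern-corrected inhibition of the luciferase reporter signal at the single screening dose is 50% or more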
EWS-Fli inh: blocks EWS/Fli oncoprotein-driven transcription. A673 NR0B1-luciferase reporter, viability-normalised. inhibition, % at 12.6 µM. 350,000 tested, 0.67% active. AID 651661;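 active = mean inhibition of at least 50% after viability correction, with every replicate also passing that limit; inconclusive = mean reaches 50% but only one of two replicates passes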;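 note: firefly luciferase signal divided by Alamar Blue viability fluorescence both relative to DMSO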
LGR2 antag: blocks bursicon-induced cAMP signaling via Drosophila LGR2 | HEK293 LGR2, CRE-luciferase, bursicon-stimulated, 4 h | inhibition, % at 9.99 µM | 380,000 tested, 0.35% active | AID 720647;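 active = drop in luminescence signal, shown as inhibition above about 50% in the replicate tests, limit read from the data, passing the limit was not always enough; inconclusive = probably only some replicates passing the limit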;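 note: agonist challenge used bursicon conditioned medium at about half maximal strength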
TWEAK Fn14 block: inhibitors of TWEAK-Fn14 interaction signaling; TWEAK-stimulated Fn14 reporter cells, luciferase luminescence, 8 h; inhibition, % at 10 µM; 360,000 tested, 2% active; AID 1159606; in the data active = inhibition above about 50%
KKLEB tox: CF airway cell cytotoxicity counter-screen; 360,000 tested, 0.36% active; KKLEB CF airway cells viability, ATPlite luminescence, overnight; stronger effect = lower value; cells stimulated with P. aeruginosa culture filtrate; AID 602141; activity change (cytotoxicity), % at 5 µM;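 active = corrected activity change at or below -50% at 5 µM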
CF NFkB block: cystic fibrosis NF-kB activation inhibition; 360,000 tested, 0.86% active; AID 588850; KKLEB NF-kB-GFP reporter, PAF-induced, GFP fluorescence overnight; inhibition, % at 5 µM;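 active = at least 50% inhibition at 5 µM, scaled per plate between neutral and stimulator controls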;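 note: PAF is a Pseudomonas aeruginosa culture filtrate used as stimulus; plate controls were PAF-stimulated DMSO wells for no effect and unstimulated DMSO wells for full effect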
CF NFkB inh conf: CF NF-kB inhibition confirmation, single concentration; 1,300 tested, 64% active; inhibition, % at 5 µM; KKLEB CF airway cells, PAF-induced NF-kB-GFP fluorescence, overnight; AID 602472; shares compounds with CF NFkB block; in the data active = inhibition above about 40%;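 note: stimulus PAF is a Pseudomonas aeruginosa filtrate and not platelet activating factor; plate controls were DMSO wells with stimulus for no effect and unstimulated DMSO wells for full effect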
* marks the source's active call; other numbers are inactive results; ? = inconclusive; . = no result given.

SMILES	TROY NFkB inh	EWS-Fli inh	LGR2 antag	TWEAK Fn14 block	KKLEB tox	CF NFkB block	CF NFkB inh conf
CO[C@H]1CN(C)C(=O)c2cc(NC(=O)NC3CCCC3)ccc2OC[C@@H](C)N(CC2CC2)C[C@@H]1C	.	.	18.2	.	.	.	.
O=C(C[C@@H]1CC[C@@H](NC(=O)c2ccccc2)[C@@H](CO)O1)NCc1ccc(Oc2ccccc2)cc1	.	-3.2	-16.9	.	.	.	.
COc1ccc(Cl)cc1NC(=S)NCCc1ccc(S(N)(=O)=O)cc1	-13.3	6.4	7.7	-38.3	7.7	1.3	.
c1cncc(CNc2ncnc3ccc(-c4ccoc4)cc23)c1	46.8	-12.7	8.1	83.9*	0.3	79.9*	88.1*
Cc1ccc2nc(SCC(=O)Nc3cc(C(F)(F)F)ccc3N3CCOCC3)[nH]c2c1	39.8	.	.	28.2	-8.4	50.2*	77.6*
COc1ccc(C(=O)/C=C/C(=O)N(Cc2ccccc2OC)C(C(=O)NC2CCCCC2)c2ccncc2)c(O)c1 (stereo unspecified)	15.2	.	0.8	-2.4	1.8	-3.3	.
CCOCCCn1c(SCC(=O)Nc2ccccc2)nc2ccccc2c1=O	19.5	6.9	8.3	-7.0	14.6	-20.3	.
COCCNC(=O)CSc1nc(-c2ccc(OC)c(OC)c2)cc(C(F)(F)F)n1	-4.0	.	.	-20.0	-16.5	24.9	.
COc1ccc(-n2ncc3c(N4CCN(Cc5ccccc5)CC4)ncnc32)cc1	60.7*	-20.8	-3.7	81.2*	5.8	65.9*	73.8*
CCOc1ccc(-n2c(C)c(C(C)=O)c3cc(OC(C)=O)ccc32)cc1	41.8	-3.9	32.8	79.0*	2.0	75.9*	86.9*
C[C@@H]1CN([C@@H](C)CO)C(=O)c2cccc(NC(=O)c3cnccn3)c2O[C@H]1CN(C)C(=O)Nc1ccccc1	.	7.4	-13.0	.	.	.	.
CCOC(=O)c1[nH]c(C)c(C(=O)N2CCc3ccccc32)c1C	.	.	.	46.7	-35.5	53.5*	56.8*
COc1ccc(/C=N/NC(=O)c2ccc(N(C)S(=O)(=O)c3ccccc3)cc2)c(OC)c1	13.4	8.5	-14.8	-12.9	2.8	12.1	.
Cc1ccc(S(=O)(=O)N(C)C[C@@H]2OCCCC[C@H](C)Oc3ccc(NC(=O)Nc4ccccc4)cc3C(=O)N([C@@H](C)CO)C[C@@H]2C)cc1	.	9.2	-27.6	.	.	.	.
C[C@H]1CN([C@@H](C)CO)S(=O)(=O)c2ccc(-c3ccccc3F)cc2O[C@H]1CN(C)Cc1ccncc1	.	22.7	11.1	.	.	.	.
O=C(Nc1ccncc1)c1c(Cl)cccc1Cl	30.5	10.9	34.3	54.8*	-13.9	64.5*	71.3*
COc1ccc(C(=O)N/N=C\c2coc3ccc(Cl)cc3c2=O)cc1	11.3	4.1	12.5	30.4	-10.6	43.7	.
COc1cc(NC(=O)Cn2ncc(Cl)c(Cl)c2=O)c(C)cc1[N+](=O)[O-]	68.4*	75.9*	104.5*	98.2*	-36.9	93.1*	99.8*
O=C(NCc1ccccc1)c1nc(S(=O)(=O)Cc2ccccc2)ncc1Cl	69.5*	.	3.3	81.5*	-29.8	87.4*	65.9*
Cc1ccc(-n2ncc3c(N4CCCC(C)C4)ncnc32)c(C)c1 (stereo unspecified)	12.9	-75.3	-71.4	-1.8	-16.3	12.4	.
CN(C)c1ccc(C(C(=O)NC2CCCCC2)N(Cc2ccco2)C(=O)c2snc(C(N)=O)c2N)cc1 (stereo unspecified)	-2.3	19.9	17.3	28.4	-44.3	87.7*	79.3*
CC(=O)OCC(=O)C1(O)CCC2C3CCC4=CC(=O)CCC4(C)C3(Cl)C(O)CC21C (stereo unspecified)	21.1	-1.9	17.6	-25.4	17.4	76.6*	-12.1
Cc1c(CCNC=O)cc(C)c2c3c(oc12)CCCC3	-49.1	-68.7	-105.6	-10.4	-11.6	58.0*	18.7
CCCSc1nnc(Sc2nnnn2-c2ccccc2)s1	4.2	.	.	81.8*	-35.3	55.7*	17.9
CC(NC(=O)c1ccc([N+](=O)[O-])o1)C1CC2CCC1C2 (stereo unspecified)	-10.5	.	.	17.6	-8.8	61.5*	25.5
SMILES	TROY NFkB inh	EWS-Fli inh	LGR2 antag	TWEAK Fn14 block	KKLEB tox	CF NFkB block	CF NFkB inh conf
O=C(N/N=C/c1coc2ccccc2c1=O)c1cc(O)cc(O)c1	12.8	1.1	-13.5	11.7	-12.8	8.3	.
O=C(Nc1cccc2[nH]ncc12)c1ccc(F)cc1	14.5	.	.	58.9*	0.1	79.0*	93.0*
C=CC[C@]12C=C(OC)C(=O)C(OC)=C1O[C@@H](c1ccc3c(c1)OCO3)[C@H]2C	-5.7	-3.3	-6.3	-5.5	5.5	1.6	.
COc1cccc(-c2ccc3ncnc(NCc4ccc5c(c4)OCO5)c3c2)c1	31.3	-1.8	.	80.3*	-5.7	79.7*	81.4*
O=[N+]([O-])c1ccc(NC(=S)NCCc2ccc(F)cc2)cc1	27.1	-5.7	29.4	65.9*	-48.0	50.5*	66.5*
CCN1CCN(Cc2ccc(NC(=O)c3ccc(C)c(NC(=O)c4ccno4)c3)cc2C(F)(F)F)CC1	4.2	-4.7	4.1	-53.4	-3.9	56.1*	69.3*
COc1cc(/C=C2\SC(=O)N(CCNC(=O)c3sc4cc(F)ccc4c3Cl)C2=O)cc(OC)c1OC	-22.3	14.3	-0.6	-14.9	-42.0	55.0*	67.1*
COc1ccc(-n2nc(C(=O)NCC(=O)Nc3cc(OC)c(OC)c(OC)c3)c3ccccc3c2=O)cc1Cl	5.3	7.6	-2.4	35.7	-19.7	79.4*	100.5*
Clc1cccc(Nc2ncnc3ccc(Br)cc23)c1	42.4	4.3	15.7	63.1*	-41.0	69.3*	58.5*
C[C@H](CO)N1C[C@H](C)[C@H](CN(C)Cc2ccncc2)Oc2ncc(C#Cc3ccc(F)cc3)cc2C1=O	.	-2.0	-15.2	.	.	.	.
COc1ccc(NC(=O)c2cccc3c(-c4cnn(C)c4)coc23)cc1	-42.3	-47.2	-55.7	-2.4	6.6	-12.6	.
CN(C)CCCN(C(=O)CCOc1ccccc1)c1nc2ccc(F)cc2s1	33.5	9.3	10.6	60.8*	-35.1	91.2*	69.4*
Cc1nnc(Sc2nc3ccccc3o2)c2ccccc12	-19.6	.	.	36.0	-35.4	55.2*	52.1*
COc1cc(/C=C2/C(=O)ON=C2C)cc(Cl)c1O	6.4	-15.2	-0.1	-4.8	-2.2	-1.0	.
COc1ccc(C(=O)OCC(=O)Nc2ccccc2)cc1[N+](=O)[O-]	1.4	1.9	15.4	0.5	10.9	-0.1	.
Cn1c(SC2=CS(=O)(=O)c3ccccc32)nc2ccccc21	55.9*	.	.	87.7*	-26.6	91.3*	97.8*
O=C(O)CCC(=O)N1CCN(c2cccc(Cl)c2)CC1	14.8	.	.	12.1	15.9	-3.6	.
Cc1[nH]nc2nc(SCC(=O)NCCC3=CCCCC3)n(-c3ccc(Br)cc3)c(=N)c12	18.3	.	-19.7	-7.5	-34.5	63.2*	60.5*
